Source: PubChem BioAssay
Activity calls are given as the source filed them. Unless noted, the rule behind the calls is not given here.

How the values were obtained:
[1] = compounds binding Alexa647 anti-His antibody – biochemical, small-molecule microarray, 635 nm fluorescence, artefact control for SMM control protein annotation, primary screen (AID 1128); settings: higher = more signal;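 note: score merges feature fluorescence with signal-to-noise for each printed compound spot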
[2] = system: Human papillomavirus type 1a E7 protein (residues 1-88); test: HPV1a E7 small-molecule binders, primary screen, biochemical, small-molecule microarray, residues 1-88, 635 nm (AID 1129); settings: small-molecule microarray binding, fluorescence 635 nm; higher = more signal
[3] = biological target: Focal adhesion kinase 1 (Homo sapiens) (UniProt Q05397); test: PTK2 protein binding on printed compound slides – biochemical, small-molecule microarray, 635/667 nm fluorescence, BSA, DTT, primary screen (AID 1130); settings: 635 nm fluorescence, higher = more signal;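 note: composite of spot emission at 667 nm and signal to noise over triplicate slides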
Chain of Focal adhesion kinase 1 (Homo sapiens) (Q05397 whole entry, looked up): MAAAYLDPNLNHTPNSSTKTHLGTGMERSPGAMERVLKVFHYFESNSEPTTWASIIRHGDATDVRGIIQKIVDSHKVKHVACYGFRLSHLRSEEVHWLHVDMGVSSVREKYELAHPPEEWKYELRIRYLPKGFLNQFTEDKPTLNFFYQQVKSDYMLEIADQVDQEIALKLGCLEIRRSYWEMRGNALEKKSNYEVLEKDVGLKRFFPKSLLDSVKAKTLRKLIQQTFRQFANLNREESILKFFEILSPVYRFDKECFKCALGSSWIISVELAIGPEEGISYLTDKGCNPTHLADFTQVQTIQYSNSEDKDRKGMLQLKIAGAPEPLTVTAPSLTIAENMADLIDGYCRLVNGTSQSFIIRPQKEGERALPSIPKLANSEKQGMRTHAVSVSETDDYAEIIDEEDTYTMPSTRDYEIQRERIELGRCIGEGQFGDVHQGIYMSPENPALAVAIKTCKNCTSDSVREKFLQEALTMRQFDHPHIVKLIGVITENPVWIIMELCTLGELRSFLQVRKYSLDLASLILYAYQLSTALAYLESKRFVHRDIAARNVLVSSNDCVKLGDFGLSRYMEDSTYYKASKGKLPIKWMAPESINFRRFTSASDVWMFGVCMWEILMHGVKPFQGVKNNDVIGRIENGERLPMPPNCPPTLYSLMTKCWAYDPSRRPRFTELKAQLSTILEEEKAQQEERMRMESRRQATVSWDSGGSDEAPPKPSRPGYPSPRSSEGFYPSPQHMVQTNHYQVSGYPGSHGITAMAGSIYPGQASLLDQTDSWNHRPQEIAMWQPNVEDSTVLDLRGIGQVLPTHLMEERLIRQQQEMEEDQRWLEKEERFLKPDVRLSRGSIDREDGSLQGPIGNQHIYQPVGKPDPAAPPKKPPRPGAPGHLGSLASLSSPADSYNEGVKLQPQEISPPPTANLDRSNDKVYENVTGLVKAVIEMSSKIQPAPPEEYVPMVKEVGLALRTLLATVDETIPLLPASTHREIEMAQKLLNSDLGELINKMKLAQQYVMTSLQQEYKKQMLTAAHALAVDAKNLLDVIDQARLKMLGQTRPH

[4] = system: Fibrinogen (Alexa647-labelled); test: Alexa647-fibrinogen binding to printed small molecules – biochemical, small-molecule microarray, 635/667 nm fluorescence, artefact control for SMM control-protein annotation, profiling panel (AID 1131); settings: fibrinogen-A647 binding fluorescence, higher = more signal;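 note: z-score merges 667 nm fluorescence with per-spot signal-to-noise over triplicate slides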
[5] = biological target: Follistatin (Homo sapiens) (UniProt P19883); test: FST protein binding to printed compounds – biochemical, small-molecule microarray, 635/667 nm fluorescence, primary screen (AID 1132); settings: 635 nm fluorescence, higher = more signal
Chain of Follistatin (Homo sapiens) (P19883 whole entry, looked up): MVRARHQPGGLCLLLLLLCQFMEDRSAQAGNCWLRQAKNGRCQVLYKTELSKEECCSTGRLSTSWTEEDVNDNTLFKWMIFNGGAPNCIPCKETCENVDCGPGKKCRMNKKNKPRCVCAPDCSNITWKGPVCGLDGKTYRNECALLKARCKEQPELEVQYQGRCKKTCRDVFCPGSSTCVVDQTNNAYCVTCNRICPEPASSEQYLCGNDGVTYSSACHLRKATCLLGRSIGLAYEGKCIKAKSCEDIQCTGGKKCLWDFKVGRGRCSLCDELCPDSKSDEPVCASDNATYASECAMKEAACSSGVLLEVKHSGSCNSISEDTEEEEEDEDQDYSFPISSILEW

[6] = biological target: Fibroblast growth factor 2 (Homo sapiens) (UniProt P09038); test: basic fibroblast growth factor binding to printed compounds – biochemical, small-molecule microarray, 635/667 nm fluorescence, primary screen (AID 1133); settings: FGF2, fluorescence 635/667, higher = more signal
Chain of Fibroblast growth factor 2 (Homo sapiens) (P09038 whole entry, looked up): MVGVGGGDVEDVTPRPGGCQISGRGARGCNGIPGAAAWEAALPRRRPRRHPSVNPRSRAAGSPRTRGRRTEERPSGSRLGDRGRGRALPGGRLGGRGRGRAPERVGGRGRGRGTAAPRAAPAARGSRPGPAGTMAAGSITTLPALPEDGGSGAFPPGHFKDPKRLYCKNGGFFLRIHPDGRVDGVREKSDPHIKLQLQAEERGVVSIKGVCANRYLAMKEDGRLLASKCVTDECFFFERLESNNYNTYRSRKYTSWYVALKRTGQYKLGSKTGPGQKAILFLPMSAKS

[7] = JC-1 mitochondrial potential readout, lung cancer cells – cell-based, A549, JC-1 fluorescence, basal, 24 h, 100 nL, profiling panel (AID 1138); settings: higher = more signal;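 note: A549 lung adenocarcinoma cells under basal conditions with no added stimulus; test concentration not given here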
[8] = system: Lefty1; test: Lefty1 protein binding to printed compounds – biochemical, small-molecule microarray, 635/667 nm fluorescence, primary screen (AID 1139); settings: fluorescence 635/667, higher = more signal
[9] = system: wheat germ agglutinin (Triticum aestivum), Alexa647-labelled; test: Alexa647-WGA lectin binding to printed small molecules – biochemical, small-molecule microarray, 635/667 nm fluorescence, artefact control for SMM control-protein annotation, profiling panel (AID 1140); settings: WGA-A647 binding, 635 nm fluorescence, higher = more signal;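 note: score merges 667 nm feature emission with signal to noise over triplicate slides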
[10] = biological target: Luciferin 4-monooxygenase (Photinus pyralis) (UniProt P08659); test: inhibition of purified Photinus pyralis luciferase – biochemical, luminescence, purified enzyme, 2006 set, primary screen (AID 1141); settings: purified firefly luciferase, SteadyGlo luminescence, 30 min; higher = more signal, called active from +8 up or from −8 down;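 note: cell-free assay with purified firefly luciferase at 100 ng per well in PBS; test concentration not given here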
Chain of Luciferin 4-monooxygenase (Photinus pyralis) (P08659 whole entry, looked up): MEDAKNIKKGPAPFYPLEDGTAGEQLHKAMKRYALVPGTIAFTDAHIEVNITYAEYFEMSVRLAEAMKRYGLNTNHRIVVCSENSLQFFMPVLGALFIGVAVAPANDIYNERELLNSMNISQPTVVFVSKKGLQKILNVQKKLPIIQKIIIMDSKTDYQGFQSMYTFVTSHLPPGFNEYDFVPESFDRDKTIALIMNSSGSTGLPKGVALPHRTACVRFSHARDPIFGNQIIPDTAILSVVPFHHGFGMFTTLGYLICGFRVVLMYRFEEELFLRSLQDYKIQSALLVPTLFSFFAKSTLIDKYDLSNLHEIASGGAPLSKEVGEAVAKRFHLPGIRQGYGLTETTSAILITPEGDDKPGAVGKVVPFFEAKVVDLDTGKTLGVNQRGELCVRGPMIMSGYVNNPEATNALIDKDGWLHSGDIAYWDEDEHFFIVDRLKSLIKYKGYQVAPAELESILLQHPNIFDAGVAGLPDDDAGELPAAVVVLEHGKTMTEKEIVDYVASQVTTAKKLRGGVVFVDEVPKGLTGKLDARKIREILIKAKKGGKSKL

[11] = system: Wnt5a (protein binding on small-molecule microarray); test: small molecules binding Wnt5a protein – biophysical, small-molecule microarray, 635/667 nm fluorescence, primary screen (AID 1142); settings: 635 nm fluorescence, higher = more signal;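 note: fluorescence read at 667 nm with signal to noise per printed feature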
[12] = ATP-based viability of Huh7 replicon cells – cell-based, CellTiter-Glo luminescence, basal, 48 h, cytotoxicity control for HCV replication inhibitor project, primary screen (AID 1143); settings: higher = more signal, called active from +8 up or from −8 down;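 note: Huh7 hepatoma cells carrying a hepatitis C replication reporter with no stimulus; test concentration not given here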
[13] = Pseudomonas biofilm growth suppression – PAO1 strain, BacTiter-Glo luminescence, LB-PBS, primary screen (AID 1144); settings: P. aeruginosa PAO1 biofilm, 12 h, higher = more signal
[14] = basal CRE-LacZ reporter activity in PC12 – cell-based, unstimulated, primary screen (AID 1145); settings: no forskolin, luminescence, 4.5 h, higher = more signal, called active from +8 up or from −8 down
[15] = forskolin-driven CRE-LacZ activity in PC12 – cell-based, CRE-LacZ reporter, forskolin-stimulated, primary screen (AID 1146); settings: luminescence, 4.5 h, higher = more signal, called active from +8 up or from −8 down;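 note: PC12 cells with 6xCRE LacZ reporter stimulated by forskolin 10 µM; beta-galactosidase reporter signal reflecting CREB driven transcription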
[16] = biological target: Streptavidin (Streptomyces avidinii) (UniProt P22629); test: compounds binding control protein streptavidin – biophysical, small-molecule microarray, 635/667 nm fluorescence, artefact control for SMM compound annotation, primary screen (AID 1147); settings: higher = more signal;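 note: signal reflects streptavidin binding to arrayed compounds as a control protein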
Chain of Streptavidin (Streptomyces avidinii) (P22629 whole entry, looked up): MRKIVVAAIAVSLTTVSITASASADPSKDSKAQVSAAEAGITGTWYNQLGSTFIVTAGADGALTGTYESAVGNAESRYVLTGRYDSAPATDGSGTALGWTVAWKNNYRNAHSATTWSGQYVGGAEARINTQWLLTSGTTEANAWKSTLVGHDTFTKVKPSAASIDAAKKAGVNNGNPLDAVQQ

[17] = probe aInhba binding on compound microarray – biochemical, small-molecule microarray, 635/667 nm fluorescence, primary screen (AID 1148); settings: higher = more signal;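 note: score merges 667nm spot fluorescence with signal-to-noise for antibody binding to printed compounds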
[18] = biological target: Torsin-1A (Homo sapiens) (UniProt O14656); test: TOR1A wild-type binding on microarray – cell lysate, small-molecule microarray, lysate, 635/667 nm, primary screen (AID 1149); settings: COS7 hTOR1A-WT lysate, 635 nm fluorescence, higher = more signal
Chain of Torsin-1A (Homo sapiens) (O14656 whole entry, looked up): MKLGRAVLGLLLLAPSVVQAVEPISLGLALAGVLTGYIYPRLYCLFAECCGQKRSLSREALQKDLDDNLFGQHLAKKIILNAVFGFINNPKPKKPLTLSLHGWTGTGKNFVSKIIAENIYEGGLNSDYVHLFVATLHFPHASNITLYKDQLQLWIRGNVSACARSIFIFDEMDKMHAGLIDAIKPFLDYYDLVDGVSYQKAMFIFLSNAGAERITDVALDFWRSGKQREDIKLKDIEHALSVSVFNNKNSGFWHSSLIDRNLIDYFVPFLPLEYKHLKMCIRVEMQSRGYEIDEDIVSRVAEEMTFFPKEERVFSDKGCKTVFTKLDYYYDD

[19] = biological target: Torsin-1A (Homo sapiens) (UniProt O14656); test: torsin A mutant lysate binding on microarrays – cell lysate, small-molecule microarray, COS7 lysate, 635/667 nm fluorescence, primary screen (AID 1150); settings: COS7 hTOR1A mutant lysate, 635 nm fluorescence, higher = more signal;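 note: score pools 667 nm emission and signal to noise measuring lysate protein binding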
[20] = system: Sonic hedgehog protein (Shh); test: Sonic hedgehog microarray binding compounds – biochemical, small-molecule microarray, 635/667 nm fluorescence, primary screen (AID 1151); settings: 635 nm fluorescence, higher = more signal;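 note: Shh protein binding to compounds spotted on small-molecule microarray slides; score combines spot fluorescence intensity with signal-to-noise across triplicate slides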

SMILES	composite z-score [1]	composite z-score [2]	composite z-score [3]	composite z-score [4]	composite z-score [5]	composite z-score [6]	z-score [7]	composite z-score [8]	composite z-score [9]	z-score [10]	composite z-score [11]	z-score [12]	z-score [13]	z-score [14]	z-score [15]	composite z-score [16]	composite z-score [17]	composite z-score [18]	composite z-score [19]	composite z-score [20]
CC(C)(C)OC(=O)CC[C@@]1(C(=O)O)N=C(c2ccc(OCCCO)cc2)O[C@@H]1c1ccccc1N=[N+]=[N-]	1.5	0.826	2.08	0.482	0.589	-0.349	-1.49	-0.666	1.28	-12.1 (active)	0.52	0.0429 (inactive)	0.561 (inactive)	-0.183 (inactive)	-0.406 (inactive)	1.01	0.179	1.21	1.22	-0.905
CC(C)NC(=O)[C@@H]1c2ccccc2C(=O)N(Cc2ccccc2Cl)[C@H]1c1ccc(CO)cc1	3.06	0.247	-0.313	-0.629	-0.555	-0.222	2.55	-0.221	0.842	-1.08 (inactive)	-0.243	-0.485 (inactive)	0.471 (inactive)	0.145 (inactive)	-0.47 (inactive)	-0.418	-0.179	0.267	0.343	0.0599
CCCCCCc1nc(CCCc2cc3c(c(CCCCCC)n2)[Si](C(C)C)(C(C)C)OC3)cc2c1[Si](C(C)C)(C(C)C)OC2	-0.658	-1.19	-0.0475	-1.14	0.597	-0.13	0.531	0.0479	-0.973	0.651 (inactive)	-0.0564	-5.79 (inactive)	-0.194 (inactive)	1.78 (inactive)	0.444 (inactive)	1.91	-0.101	-0.333	0.0509	0.551
COC(=O)c1ccc(C(O)C2C=CC3C(=O)N(C)C(=O)C3N2NC(=O)OC(C)(C)C)o1 (stereo not given)	0.882	1.06	0.329	0.63	0.419	0.624	-0.414	0.0239	0.436	-0.965 (inactive)	0.565	0.534 (inactive)	0.212 (inactive)	1 (inactive)	0.323 (inactive)	0.367	-0.128	0.649	1.5	0.112
CCOC(=O)C1=C[C@@H](C(C)C)N(S(=O)(=O)c2ccc(C)cc2)[C@H]1c1ccc(C(C)C)cc1	0.408	1.15	1.54	0.915	1.23	-0.067	2.96	0.752	0.734	2.41 (inactive)	0.336	-3.48 (inactive)	-0.228 (inactive)	-0.676 (inactive)	0.359 (inactive)	1.58	-0.121	1.05	0.644	0.31
C=CCOC(=O)[C@@H]1[C@H]2C(=O)O[C@H](c3ccccc3)[C@H](c3ccccc3)N2[C@H](c2ccc(OCCOC(=O)[C@@H]3C[C@@H]4C(=O)N[C@@H](Cc5ccccc5)C(=O)N4[C@@H]3c3cccc(OCCO)c3)cc2)[C@@]12C(=O)Nc1ccc(I)cc12	0.351	0.675	0.184	0.199	1.33	1.55	-0.917	0.951	0.181	0.152 (inactive)	0.867	-0.166 (inactive)	-0.525 (inactive)	-1.08 (inactive)	0.0071 (inactive)	-0.184	0.35	1.3	0.731	2.16
C=C[C@@H](COC(C)=O)N(Cc1ccccc1[N+](=O)[O-])S(=O)(=O)c1ccc(Br)cc1	2.18	1.11	0.547	0.619	1.42	1.51	0.505	0.929	0.567	0.335 (inactive)	0.521	-4.76 (inactive)	-1.65 (inactive)	-0.0108 (inactive)	-1.41 (inactive)	1.16	-0.104	0.55	1.58	1.97
CO[C@H]1O[C@H](CO)[C@@H](OC(=O)Nc2ccc(Oc3ccccc3)cc2)[C@H](OC(=O)Nc2ccccc2)[C@H]1OC(=O)Nc1ccccc1	1.88	1.27	1.12	0.985	1.07	1.61	-1.69	0.444	1.08	-0.923 (inactive)	1.07	-5.1 (inactive)	-2.24 (inactive)	0.512 (inactive)	-1.64 (inactive)	0.693	0.167	0.546	0.76	1.86
CN1CCC(CCCO)=CC1c1ccc(CN2CCCC2)cc1 (stereo not given)	0.358	1.06	-0.0595	-0.294	1.42	1.65	0.0421	1.57	1.18	0.536 (inactive)	0.958	-0.428 (inactive)	-0.692 (inactive)	-0.974 (inactive)	0.239 (inactive)	0.825	0.0096	3.12	2.86	2.08
COCCOC(=O)N1C(=O)[C@@]2(c3ccccc31)[C@H](C(=O)Nc1nc3ccccc3s1)[C@H]1C(=O)O[C@H](c3ccccc3)[C@H](c3ccccc3)N1[C@@H]2c1ccc(OCCO)cc1	1.8	1.17	0.462	0.962	1.33	0.826	-2.32	1.33	0.992	-2.11 (inactive)	0.931	-2.34 (inactive)	-0.706 (inactive)	-0.878 (inactive)	-0.523 (inactive)	0.82	0.038	0.488	1.25	1.12
